Measurements published in PubChem BioAssay AID1851 (National Center for Advancing Translational Sciences (NCATS), 2009).
In all, about 16,000 compounds went through this assay and about 5,700 (36%) were called active. Inconclusive results (about 24%) are left out. The call rests on the fitted dose curve; in most records, active means well fitted curve in the direction sought with a large enough effect; inconclusive means small, poorly fitted or top-dose-only effect, or effect the other way; inactive means no such curve, though single readings can be large or run the other way. Some of the results follow.

Target: Cytochrome P450 1A2 (Homo sapiens) (UniProt P05177)
Assay: Cytochrome panel assay with activity outcomes
Conditions: recombinant CYP, pro-luciferin dealkylation, luminescence, p450-cyp1a2; series mostly up to 57.1 µM
On the % scale 0 is the no-effect control and ±100 the full control effect.

Chain of Cytochrome P450 1A2 (Homo sapiens) (P05177 whole entry, looked up): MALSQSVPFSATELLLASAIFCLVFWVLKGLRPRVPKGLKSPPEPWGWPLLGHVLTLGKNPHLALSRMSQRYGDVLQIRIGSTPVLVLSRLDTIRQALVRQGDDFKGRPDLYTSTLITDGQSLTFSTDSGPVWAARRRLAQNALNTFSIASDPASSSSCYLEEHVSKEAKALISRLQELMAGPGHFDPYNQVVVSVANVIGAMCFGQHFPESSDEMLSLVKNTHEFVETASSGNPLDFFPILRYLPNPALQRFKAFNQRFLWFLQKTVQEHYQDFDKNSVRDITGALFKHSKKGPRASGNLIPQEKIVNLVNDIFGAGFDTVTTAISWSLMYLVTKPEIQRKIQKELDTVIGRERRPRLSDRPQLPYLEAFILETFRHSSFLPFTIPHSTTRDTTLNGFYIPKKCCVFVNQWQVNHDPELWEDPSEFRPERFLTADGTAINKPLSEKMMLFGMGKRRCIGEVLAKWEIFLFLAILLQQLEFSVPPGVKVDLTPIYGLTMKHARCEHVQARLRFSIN

AC50, active:
O=c1c(CCc2ccccc2)nc2cncnc2n1C1CC1 6310 nM
OC1(c2ccc(OC(F)F)cc2)CSC(=Nc2cccnc2)N1C1CC1 (stereo unspecified) 1120 nM
C/C(CCc1ccc2c(c1)OCO2)=N\N=C1\NC(=O)CC(C(=O)Nc2ccccc2)S1 (stereo unspecified) 15800 nM
Cc1ccc(OCCOCCn2ccnc2)c(Br)c1 282 nM
CS(=O)c1ccc(-c2nc(-c3ccc(F)cc3)c(-c3ccncc3)[nH]2)cc1 (stereo unspecified) 631 nM
c1ccc2cc(Sc3ncnc4c3oc3ccccc34)ccc2c1 1580 nM
CC1(c2ccccc2)NC(=O)N(CC(=O)NCCC2=CCCCC2)C1=O (stereo unspecified) 11200 nM
O=C(CN1CCN(c2ncccn2)CC1)NCCC1=CCCCC1 1580 nM
O=C(COc1ccc(Cl)cc1)NCCC1=CCCCC1 11200 nM
CCC(C)n1nnc2c(=O)oc3ccccc3c21 (stereo unspecified) 708 nM
Oc1ccccc1-c1cc(-c2ccccc2)no1 1260 nM
Cc1ccccc1-c1cc(-c2ccccc2O)on1 2510 nM
Nc1nc(-c2ccccc2)cc(-c2ccccc2O)n1 631 nM
CC(=O)N1CCN(c2nc(C)nc3sc4c(c23)CCC(C)C4)CC1 (stereo unspecified) 15800 nM
C(=N\N(c1ccccc1)c1ccccc1)/c1ccc2c(c1)OCO2 2000 nM
CCOc1ccc(CC(=O)C2C(=O)CCCC2=O)cc1OCC 10000 nM
CCOc1ccc(NC(=O)CSc2nc(C)c3c(c2C#N)CCCC3)cc1 2000 nM
C/C(=N\NC(N)=S)c1ccc[nH]1 3160 nM
COCCNc1ncnc2ccc(-c3cccnc3)cc12 200 nM
Cc1cc(C)c2c(N)c3ccccc3nc2n1 2240 nM
CCN1/C(=C/c2ccc3cccc(C)c3[n+]2CC)Sc2ccccc21 14100 nM
COc1ccccc1/C=C/C(=O)c1c2c(c(C)[nH]c1=O)CCCC2 12600 nM
CNc1nc(-c2ccccc2Cl)nc2ccccc12 126 nM
CN(Cc1ccco1)c1cc(-c2cccnc2)ncn1 316 nM
CC(Sc1nnc(C(C)N(C)C)n1-c1ccc(Cl)cc1)C(=O)Nc1ccc2c(c1)OCO2 (stereo unspecified) 17800 nM
O=C(CN1CCCC1)N/N=C/c1ccc(-c2cccc(Cl)c2)o1 8910 nM
O=[N+]([O-])c1ccc2c(c1)Cc1cc(N=Cc3ccc4c(c3)OCO4)ccc1-2 794 nM
COC(=O)c1ccccc1NC(=O)c1ccc(COc2ccc(C)c(C)c2)o1 2820 nM
O=C(CSc1ccc(Cl)cc1)Nc1cccc(-c2nc3ncccc3o2)c1 8910 nM
Cc1nn2c([nH]c(=O)c3ccccc32)c1C=O 2510 nM
CS(=O)(=O)Nc1cccc(-c2nc(N3CCOCC3)c3ccccc3n2)c1 5010 nM
c1cncc(CNc2ncncc2-c2ccc3c(c2)OCO3)c1 398 nM
Cc1ccc(CSc2nnc3c(n2)OC2(Nc4ccccc4-3)C(=O)Nc3ccc(F)cc32)cc1 (stereo unspecified) 14100 nM
Cc1ccc(OCCNC(=O)c2cncc(Br)c2)cc1C 14100 nM
O=C(Nc1cccc(F)c1)N1CCCC2(CCN(C(=O)c3ccncc3)CC2)C1 12600 nM
Cn1c(C(=O)Nc2ccccc2)cc2sccc21 8910 nM
O=c1c(CCc2ccccc2)nc2cncnc2n1-c1ccccc1 15800 nM
COc1ccc2cc(CCNC(=O)C3CC3)c(=O)[nH]c2c1 12600 nM
CSc1ccc(NC(=O)NCCCN2CCN(c3ccccc3F)CC2)cc1 2510 nM
Cc1cccc(-c2nsc(SCC(=O)Nc3nccs3)n2)c1 251 nM
CC(=O)Nc1ccc(-c2nnc(SCC(=O)c3ccc4c(c3)Cc3ccccc3-4)n2C)cc1 11200 nM
N=C(N)c1ccc(N=Nc2c(O)ccc3c2[nH]c2ccccc23)cc1 1580 nM
CN(C)S(=O)(=O)c1ccc(C(=O)Nc2ccc(CN3CCCC3)cc2)cc1 25100 nM
O=c1oc(-c2ccco2)nc2c1cnn2-c1ccccc1 2000 nM
COCCn1c(=O)c(-c2ccccc2)nc2cnc(Oc3ccccc3)nc21 1580 nM
CCOC(=O)c1[nH]c2ccc(OC)cc2c1NC(=O)c1ccc2c(c1)OCO2 2240 nM
Cc1noc(C)c1-c1nc(Nc2ccncc2)c2ccccc2n1 100 nM
O=C(CCc1ccc(S(=O)(=O)NC2CCCCC2)cc1)N(Cc1ccccc1)Cc1ccccc1 1580 nM
COc1ccc(-c2nc3cnc(OC)nc3n(C)c2=O)cc1 2510 nM
CCNc1ncc2nc(C)c(=O)n(Cc3ccc(F)cc3)c2n1 1580 nM

AC50, inactive:
CCN(CC)C(=O)C1CC(=O)N(c2ccc(OC)cc2)C1c1ccc(OC)cc1 (stereo unspecified)
O=C1CC(=O)C(n2cncn2)C(c2cccc(Cl)c2)C1 (stereo unspecified)
N[C@H](CCC(=O)N[C@H](CSN=O)C(=O)NCC(=O)O)C(=O)O
O=C(Nc1cccc(F)c1)N1CC2(CCN(C(=O)c3csnn3)CC2)C1
O=C(c1ccccc1)N(Cc1ccco1)C1CCS(=O)(=O)C1 (stereo unspecified)
O=C(NCC1COc2ccccc2O1)C1C2C=CC3(CN(Cc4cccs4)C(=O)C13)O2 (stereo unspecified)
CN(C)c1ncc2nc(-c3cc(F)cc(F)c3)c(=O)n(Cc3ccc(F)cc3)c2n1
Cc1ccc(S(=O)(=O)N2CCCC(C(=O)NCCCN3CCCCC3C)C2)cc1 (stereo unspecified)
CCCC(=O)Nc1nnc(CCN2CCCCC2)s1
Cc1scc2c1N(C(=O)CN1CCN(C)CC1)c1ccccc1NC2=O
CCCN(CC1CC1)c1nc(C)nc(Nc2c(Cl)cc(Cl)cc2Cl)c1Cl
CCOc1cc(CNCCc2ccc(S(N)(=O)=O)cc2)ccc1OCc1ccc(Cl)cc1
Cc1cccc(C)c1NC(=O)CCN1C(=O)C2C3CCC(C3)C2C1=O (stereo unspecified)
COc1cc([C@H](O)CO)ccc1O
CN1C(=O)NC(c2ccc(O)cc2)C(C(=O)c2cccs2)C1(O)C(F)(F)F (stereo unspecified)
COc1ccc(Cc2nnc(NC(=O)CSc3ccc(C)cc3)s2)cc1OC
Cc1cc(C(F)F)n2nc(C(=O)Nc3cccnc3Cl)nc2n1
COc1ccc(C2C(C#N)=C(N)Oc3n[nH]c(C)c32)cc1CN1CCN(c2ccc(F)cc2)CC1 (stereo unspecified)
O=C(CNS(=O)(=O)c1ccc(Br)s1)N1CCC(N2CCCCC2)CC1
O=C(NCC1CCC(C(=O)O)CC1)OCc1ccccc1 (stereo unspecified)
Cc1cccc(C)c1NC(=O)C[N+](C)(C)C
COc1ccc(C2(C(=O)N3CCOCC3)CCCC2)cc1
OC[C@@H]1NC[C@@H](O)[C@H]1O
CCn1cc(C(=O)N/N=C(/C)c2ccc(F)cc2)c(=O)c2cc(F)c(N3CCCC3)cc21
O=C(CSc1ccc(Cl)cc1)Nc1ccc(N2CCN(C(=O)c3ccc(Cl)cc3)CC2)cc1
C[C@@]12CC3CC(N)(C1)C[C@@](C)(C3)C2
Cc1oc(C(C)(C)C)cc1C(=O)Nc1cccc(/C=C/C(=O)O)c1
CCN1CCN(c2nc3ccccc3nc2C(C#N)C(=O)OC2CCCCC2)CC1 (stereo unspecified)
O=C1CC(N2CCN(C(c3ccccc3)c3ccccc3)CC2)C(=O)N1Cc1ccc(N2CCCC2=O)cc1 (stereo unspecified)
CCCCCCCCCCCCCCC[C@H](O)[C@H](N)CO
COC(=O)c1ccc(Cl)c(NC(=O)c2ccc(-c3ccccc3)cc2)c1
C=CCNC(=O)c1ccc(-c2nc(-c3ccc(Cl)c(Cl)c3)cs2)cc1
CN(C)CCC=C1c2ccccc2C=Cc2ccccc21
CCCc1nnc(NC(=O)Cn2cnc3ccccc3c2=O)s1
CCCNC1CCS(=O)(=O)C1 (stereo unspecified)

activity, negative = inhibition, inactive:
Oc1ccccc1CNCc1ccccc1O -17.8% [at 11.4 µM]
CON(C)C(=O)c1nnc2c(n1)[nH]c1ccccc12 1.4% [at 11.4 µM]
CC(CCN)(CCN)[N+](=O)[O-] -10.4% [at 11.4 µM]
C1CCN(CC[C@@H]2CCCCN2)CC1 -7.33% [at 11.4 µM]
CCCNC(=O)OC[C@@H]1O[C@H](CCO/N=C(\C)CCN2CCc3nc(-c4ccccc4)c(-c4ccccc4)cc3C2)C=C[C@@H]1Oc1ccc(OC)cc1 -4.45% [at 11.4 µM]
Cn1c(=O)c2[nH]c(/N=N\N3CCN(CCO)CC3)nc2n(C)c1=O -14.7% [at 2.29 µM]
CN1C(C(=O)Nc2ccccn2)=C(O)c2sccc2S1(=O)=O -10.3% [at 25.6 µM]
CCN1C(=O)[C@H]2[C@H]3[C@H](O)[C@H](O)C/C(=N/OC)[C@@H]3CC[C@@H]2C1=O -3.89% [at 11.4 µM]
NC(N)=NC(N)=Nc1ccc(S(N)(=O)=O)cc1 -9.8% [at 11.4 µM]
O=C1COC(c2ccccc2O)=NN1CCCN1CCCC1 -13.6% [at 11.4 µM]
C[C@@H](c1ccccc1)N1C(=O)[C@H]2[C@H]3[C@H](O)[C@H](O)C/C(=N/OC[C@@H](O)COCc4ccco4)[C@@H]3CC[C@@H]2C1=O -14.6% [at 11.4 µM]
Clc1ccccc1NN(Cc1ccccn1)c1ccccc1Cl -22.4% [at 2.29 µM]
CO[C@@H]1COC(=O)[C@H]2CCCN2C(=O)[C@@H](C)COC(=O)[C@H](COCc2ccccc2)NC(=O)C/C=C\[C@H]1C -3.84% [at 11.4 µM]
COC(=O)[C@@H]1CC[C@H](C)[C@@H](c2ccc(C)cc2)N1C(=O)c1ccc(/C=N\OC[C@@H](C)[C@H](OCc2ccccc2)C(C)C)cc1 -8.55% [at 11.4 µM]
CC[C@@]1([N+](=O)[O-])C[C@H]2C=C[C@@H]1C2 -12.9% [at 2.29 µM]
O=C(/C=C\c1ccccc1)c1ccccc1O -10.2% [at 11.4 µM]
